In the library only some 6.1% were active in any assay of this set; here they are far more common.
D1 antag: Antagonist of Human D 1 Dopamine Receptor: qHTS. D(1A) dopamine receptor (Homo sapiens), P21728. HEK293 TREx D1 cells, calcium flux, dopamine EC80; active compounds read low. activity change, negative = inhibition, % at 10 µM. 360,000 compounds, 3.2% hits; in the data active = activity change below about -30%
Target sequence (P21728 whole entry, looked up): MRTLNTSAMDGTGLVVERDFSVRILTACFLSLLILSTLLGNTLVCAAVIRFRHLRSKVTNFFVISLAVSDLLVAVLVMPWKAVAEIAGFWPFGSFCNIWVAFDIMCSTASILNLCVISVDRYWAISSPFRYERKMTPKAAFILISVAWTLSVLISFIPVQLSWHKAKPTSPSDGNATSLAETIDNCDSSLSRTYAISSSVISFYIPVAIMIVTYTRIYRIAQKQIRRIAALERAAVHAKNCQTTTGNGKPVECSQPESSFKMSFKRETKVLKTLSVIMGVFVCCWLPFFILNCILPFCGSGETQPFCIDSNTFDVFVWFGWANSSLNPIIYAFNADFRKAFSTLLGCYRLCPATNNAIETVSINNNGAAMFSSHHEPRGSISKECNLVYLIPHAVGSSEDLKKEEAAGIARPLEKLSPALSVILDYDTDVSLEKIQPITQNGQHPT
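Tetracycline-induced HEK293 Trex D1 cells, force-coupled to calcium, dye-loaded; compounds added and read 180 s, then EC80 dopamine added and calcium flux tracked kinetically another 180 s.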
D1 PAM: Potentiators of Human D1 Dopamine Receptor: qHTS | HEK293 TREx D1 cells, calcium flux, dopamine EC20 potentiation | potentiation, % at 10 µM | 360,000 compounds, 0.036% hits; in the data active = potentiation above about 30%
D3 antag: qHTS of D3 Dopamine Receptor Antagonist: qHTS. 360,000 compounds, 2.5% hits. AID 652054, 2013. D(3) dopamine receptor (Homo sapiens), P35462. max response, negative = inhibition, %. D3R cells, DiscoveRx beta-arrestin luminescence, antagonist mode; active compounds read low; in the data active = max response below about -50%; inconclusive = no clear call, values can overlap the other calls
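Cells plated overnight at 1500 cells/well, then exposed to library compounds with dopamine controls for 90 minutes at 37 degrees C. DiscoveRx reagent added for 30–60 minutes at room temperature; luminescence read, quantitative HTS format.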
DRD3 agonist: qHTS of D3 Dopamine Receptor Agonist: qHTS | AID 652048, 2013 | 410,000 compounds, 0.58% hits | D(3) dopamine receptor (Homo sapiens), P35462 | D3R DiscoveRx beta-arrestin cells, luminescence, 90 min | max activation, %; in the data active = max activation above about 30%
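Agonist mode: compounds and dopamine controls were applied to plated cells for 90 min at 37 degrees C after an overnight attachment at 1500 cells/well. Luminescent read-out followed 30 - 60 minutes at room temperature with DiscoveRx detection reagent.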
D1 ag: Allosteric Agonists of the Human D1 Dopamine Receptor: qHTS; D(1A) dopamine receptor (Homo sapiens), P21728; HEK293 T-REx D1 cells, calcium flux, agonist mode; activation, % at 2 µM; 360,000 compounds, 1% hits; in the data active = activation above about 30%
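Inducible HEK293 T-REx D1 cells, force-coupled to calcium signalling, were plated at 4000 cells/well with tetracycline and held overnight at 30 C. After no-wash calcium dye loading, compound-evoked calcium rise over 180 s flagged agonists.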
Large screens that a line does not name were inactive.

Cc1cccc(-c2nc(S(=O)(=O)c3ccc(Cl)cc3)c(N3CCCCCC3)o2)c1	none (no result: D3 antag)
Cc1ccc2oc(=O)c3cc(C(=O)Nc4cccc(C#N)c4)sc3c2c1	none (no result: D3 antag)
CN1CCC(CN2c3ccccc3Sc3ccccc32)C1 (stereo unspecified)	none (no result: D1 antag, D1 PAM, D3 antag, D1 ag)
Cc1ccc(C(c2sc3nc(-c4ccco4)nn3c2O)N2CCCCC2)cc1 (stereo unspecified)	none (no result: D1 antag, D3 antag)
CCOc1ccccc1N1CCN(CC(O)COc2ccc3c(C)cc(=O)oc3c2)CC1 (stereo unspecified)	D3 antag -70
Cc1ccc(NS(=O)(=O)c2ccc(C(=O)NCC(c3ccco3)N(C)C)cc2)cc1 (stereo unspecified)	D1 antag -31, D1 ag 53
O=C1C=CC(=O)N1Cc1ccccn1	none (no result: D1 antag, D1 PAM, D1 ag)
COc1cccc(-n2cc(C(=O)NCCc3ccc(C)cc3)c3ccccc3c2=O)c1	D1 antag -48 (no result: D3 antag)
O=C(c1ccco1)N1CCN(CC(O)COc2ccc3oc4ccccc4c3c2)CC1 (stereo unspecified)	D1 antag -35, DRD3 agonist 41
COc1ccccc1N1CCN(CC(O)c2ccc3cc[nH]c3c2)CC1 (stereo unspecified)	D3 antag -82
COc1ccc(S(=O)(=O)NCCc2cn3ccsc3n2)cc1	D1 antag -45 (no result: D3 antag)
COC(=O)c1cc(C)nc2c1C(=O)C(=O)C=C2N1CCOCC1	D3 antag -100
Cc1cccc(C(c2sc3nc(-c4ccco4)nn3c2O)N2CCOCC2)c1 (stereo unspecified)	none (no result: D1 antag, D3 antag)
CCN(C(=O)Cn1c(C(=O)OC)cc2sc(Cl)cc21)c1cccc(C)c1	none (no result: D3 antag)
CN(C)c1ccc(C2C3=C(CCCC3=O)OC3=C2C(=O)CCC3)cc1	D3 antag -55
COC(=O)CN1C(=O)C(C)(C)c2cc(S(=O)(=O)NCc3ccc(Cl)cc3)ccc21	none (no result: D3 antag)
Cn1nnnc1Sc1ncnc2scc(I)c12	none (no result: D3 antag, DRD3 agonist)
CCOc1ccc(C(=O)OCCN(CC)CC)cc1	none
CC(=O)c1cccc(NC(=O)COC(=O)[C@@H](NC(=O)OCc2ccccc2)C(C)C)c1	D1 antag -95
COc1ccc(-n2nc3c(N4CCC(C(=O)NCCc5ccccc5)CC4)nnc(C)c3c2C)cc1	none (no result: D3 antag)
CC(=O)Nc1ccc(Sc2ncccc2C(=O)Nc2ccc(OC(F)(F)F)cc2)cn1	D1 antag -60, D1 ag 115
Cc1ccccc1NC(=O)CCSc1nnnn1-c1ccccc1	DRD3 agonist 31
Cc1cccc(-c2nc3ccccc3n2Cc2ccccc2)c1	D1 antag -49.5, D1 ag 52.6 (no result: D3 antag)
Cc1cc(SCC(=O)N/N=C/c2ccc(O)c(O)c2)c(C)cc1Br	D1 antag -32
CC(C)NC(=O)/C(=C\c1cccc([N+](=O)[O-])c1)NC(=O)c1ccccc1	D3 antag -107
CCOc1ccccc1N(CC(=O)N(C)Cc1ccccc1)S(=O)(=O)c1ccccc1	D1 antag -37
CCc1nnc(NC(=O)c2nc(SCc3ccc(F)cc3)ncc2Cl)s1	none (no result: D3 antag)
COc1ccc(S(=O)(=O)c2c(O)c3ccc(C(=O)NCc4ccccc4)cc3[nH]c2=O)cc1	none (no result: D3 antag)
CC(C)N1CCN(S(=O)(=O)c2ccc3ccccc3c2)CC1	D1 antag -92
CCOC(=O)C1C(=O)NC(N2CCN(Cc3ccccc3)CC2)=NC1c1ccco1 (stereo unspecified)	D1 antag -35.9
c1ccc2[nH]c3cc4ncnc4cc3nc2c1	D1 ag 33
COc1ccc2sc(N(Cc3cccnc3)C(=O)c3cccs3)nc2c1	none (no result: D1 antag, D3 antag)
CCn1c(Oc2ccccc2C)nc2c1c(=O)n(C)c(=O)n2C	none
CCCC(c1nnnn1CCOC)N1CCN(Cc2ccccc2)CC1 (stereo unspecified)	D3 antag inconclusive
